Measurements taken from the supplement of paper PMC6555819.

Key:
Test in all cases: PBM binding z-score (relative to random genomic background probes); higher = stronger binding; sequences stand for … in GC…GCGATTGACAGCGTAGAATGAAGG
[1] = system: PPARg:RXRa DBDmut IVT, anti-RXR (DBD mutation: RXRa K156A/R161A, NR concentration 270 nM, RXRa partner concentration 90 nM)
Procedure, shortened: (§1)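 On custom Agilent 4×180K arrays, double-stranded probes with 34-nt variable regions carried direct-repeat seeds, single-nucleotide variants, half-site ablations or random human genomic background. Ligand-free nuclear receptor dimers were applied for 1 h, and binding was read with antibodies against each partner (one per run). Binding z-scores come from regression-normalized fluorescence, with the random background probes as reference.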

[2] = system: PPARg:RXRa IVT, anti-PPARg (NR concentration 270 nM, RXRa partner concentration 90 nM)
Procedure, shortened: as §1

[3] = system: PPARg DBDmut:RXRa IVT, anti-PPARg (DBD mutation: PPARg1 K132A/R137A, NR concentration 270 nM, RXRa partner concentration 90 nM)
Procedure, shortened: as §1

[4] = system: PPARg DBDmut IVT, anti-PPARg (DBD mutation: PPARg1 K132A/R137A, NR concentration 270 nM)
Procedure, shortened: as §1

[5] = system: PPARg homodimer (NR concentration 180 nM)
Procedure, shortened: as §1

[6] = system: PXR:RXRa (NR concentration 270 nM, RXRa partner concentration 90 nM)
Procedure, shortened: as §1

[7] = system: PXR homodimer (NR concentration 270 nM)
Procedure, shortened: as §1

[8] = system: RARa:RXR (NR concentration 270 nM, RXRa partner concentration 90 nM)
Procedure, shortened: as §1

[9] = system: RARa homodimer (NR concentration 270 nM)
Procedure, shortened: as §1

[10] = system: RARb:RXRa (NR concentration 270 nM, RXRa partner concentration 90 nM)
Procedure, shortened: as §1

| Sequence | PBM binding z-score [1] | PBM binding z-score [2] | PBM binding z-score [3] | PBM binding z-score [4] | PBM binding z-score [5] | PBM binding z-score [6] | PBM binding z-score [7] | PBM binding z-score [8] | PBM binding z-score [9] | PBM binding z-score [10] |
| --- | --- | --- | --- | --- | --- | --- | --- | --- | --- | --- |
| ATATGTAGGTTACATCCAGGTCATTCAGGCTATG | 7.73 | 7.59 | 2.75 | 2.95 | 2.59 | 3.82 | 4.54 | 3.35 | 1.06 | 2.53 |
| CAAACTAGGTCACAGATGTCAAAGTCCGTGCGTA | 8.74 | 8.85 | 3.45 | 2.75 | 2.09 | 2.47 | 0.19 | 3.24 | 1.17 | 4.17 |
| GCTAGTTGGTCAGTAAAAGGTCACAAACCGGTCG | 0.812 | 2.83 | -0.571 | -0.0957 | 2.9 | 4.8 | 1.2 | 5.58 | 1.91 | 3.91 |
| CAAATTAGGTCAAAGGTCAAAGTCGAGCCAACCA | 8.74 | 8.96 | 4.97 | 4 | 6.21 | 7.1 | 2.26 | 8.95 | 3.73 | 5.94 |
| CGAACTAGGTCATCCAGCACAGTGAATACATTGA | 8.26 | 8.11 | 2.99 | 2.39 | 1.64 | 1.47 | 0.241 | 2.25 | 0.526 | 3.71 |
| GCTTGCAGATCAAGGTTAAGAAAGACTAAGCTAA | 0.163 | 0.227 | -0.556 | -0.251 | -0.687 | 0.18 | -0.42 | 0.588 | -0.293 | 0.686 |
| CCTCGGAGTACAGAAGGTCAGAGCTGTCCGCTTT | 0.368 | -0.113 | -0.995 | -1.23 | 1.8 | 1.83 | 0.165 | 2.18 | 0.283 | 2.69 |
| CAAACTAGGTCACCCGAAGGTCAAAGTCCGCATG | 8.43 | 8.81 | 7.92 | 7.09 | 11.1 | 6.02 | 2.67 | 7.7 | 3.95 | 5.29 |
| TCATATAGGCAAAGGTGAAAGTCGAACGATATGA | 2.2 | 2.33 | 0.797 | 0.292 | 0.811 | 1.04 | 0.14 | 2.02 | 0.326 | 1.74 |
| CAAACCAGGTCACCGGAAGGTCAAAGTCCGCATG | 5.78 | 6.75 | 1.83 | 1.5 | 9.32 | 6.5 | 3.77 | 8.09 | 3.77 | 5.33 |
| ACAGAAAGGTGAGTGAAGGTAACTCAGCTGGACG | 1.69 | 1.91 | 0.587 | -0.401 | 0.248 | 0.345 | -0.335 | 0.81 | 0.239 | 2.47 |
| TTACCAAGGTGAAGGTTGTTGATCCCTCTGTAGA | 1.42 | 2.94 | 0.413 | -0.108 | 0.542 | 0.665 | -0.348 | 0.887 | -0.403 | 1.58 |
| TAGCATAGGTCATTCAGGGGCCAGTATAGAAAGC | 1.02 | 2.08 | 0.638 | 0.381 | 5.69 | 4.14 | 0.0442 | 5.79 | 1.25 | 4.4 |
| ACTATGAGTTGACTTAGGGCAACCGATACGACGC | 0.0745 | 0.378 | 0.38 | 1.61 | 0.141 | 0.608 | 0.888 | 1.09 | 0.486 | 0.974 |
| TCTAGCAGGCCAGAGGGTCACTCGAGAGGTACGG | 0.838 | 0.906 | -0.167 | -1.13 | 0.221 | 1.24 | -0.669 | 2.4 | -0.335 | 2.19 |
| ATATCTAGGTAACCAAGTTCAGTGAATGCCGAAC | 6.87 | 6.81 | 1.28 | 1.43 | 1.06 | 2.01 | 1.85 | 0.933 | 0.953 | 1.39 |
| TTACCAAGGTGATAGGTCGTTGATGCACGCCTTG | 1.07 | 2.82 | 0.428 | 0.413 | 1.26 | 0.611 | -0.14 | 1.36 | -0.163 | 1.07 |
| CAAACTAGGTCTCGAAAGGTCAAAGTCGAATGAC | 5.54 | 5.71 | 2.45 | 0.645 | 3.86 | 5.61 | 2.13 | 6.33 | 2.57 | 4.4 |
| GCTAGTTAGTCAGTAAAAGGTCACACACCGGTCG | 0.245 | 2.45 | 0.12 | 0.0734 | 3.34 | 4.72 | 0.761 | 4.98 | 2.21 | 3.96 |
| CGTCCAAGGTCAGCAGGTCAGTGAAAGCGACGTG | 2.94 | 3.8 | 0.0823 | -0.0279 | 3.81 | 3.7 | 0.523 | 4.76 | 0.465 | 5.34 |
| ACCATTAGTTGACTTAGGGCAACCGATACGACGC | 0.771 | 0.653 | 0.856 | -0.189 | 0.706 | 0.147 | 0.618 | 0.916 | 0.526 | 0.973 |
| ACTAGCAGGCCAAATTTGGGTCACTCAAACAAAG | 2.87 | 4.17 | 0.302 | 0.302 | 0.993 | 0.803 | -0.346 | 1.72 | -0.199 | 1.54 |

| Sequence | PBM binding z-score [1] | PBM binding z-score [2] | PBM binding z-score [3] | PBM binding z-score [4] | PBM binding z-score [5] | PBM binding z-score [6] | PBM binding z-score [7] | PBM binding z-score [8] | PBM binding z-score [9] | PBM binding z-score [10] |
| --- | --- | --- | --- | --- | --- | --- | --- | --- | --- | --- |
| CAAACTATGTCACAGAGGTCAAAGTCCGTGCGTA | 5.08 | 5.55 | 0.905 | 0.872 | 3.02 | 5.88 | 3.31 | 5.97 | 1.58 | 4.19 |
| TCTCGGAGGACACGAAGGTCAGATCTTTCCAGAG | 1.59 | 0.717 | -0.994 | -1.02 | 2.07 | 2.44 | 2.3 | 2.16 | 0.52 | 3.35 |
| GAAGACAGGTGAAACGCAGGTAACTCAGGGTGGC | 0.674 | 1.15 | 0.0757 | -0.907 | -0.0582 | -0.0972 | -0.579 | 0.542 | -0.418 | 0.745 |
| AGTATGAGGTTATACGTAGATCAGGGAAGAAAGT | 1.1 | 0.98 | 0.752 | 0.274 | 0.842 | 1.25 | 0.582 | 1.66 | 0.209 | 1.58 |
| ACAGACAGGTGATGAAGGTAACTCAGGCTATCAT | 0.422 | 0.692 | 0.619 | 0.238 | 0.146 | -0.153 | 0.282 | 0.117 | 0.425 | 0.236 |
| CGAACGAGGGCATGAGTTGATAGCGAATGCCGAT | 3.22 | 2.24 | -0.216 | -0.415 | 0.483 | 0.461 | -0.235 | 0.351 | -0.349 | 1.97 |
| CCTACTGGGCCACGAAAGGTTATTGATTCAGTGA | 5.07 | 5.34 | 0.351 | -0.129 | 0.506 | 1.43 | 0.179 | 1.78 | 0.179 | 1.39 |
| CCTAATTGGTCAGGAGGTCACACACCGGATATGA | 1.64 | 3.67 | 0.824 | 0.695 | 3.7 | 4.19 | 1.4 | 4.5 | 2.15 | 3.87 |
| CCTACTGGGCCACGAAAGGTCTTTGATTCAGTGA | 4.89 | 5.29 | 0.279 | -0.311 | 0.598 | 0.109 | -0.43 | 0.284 | -0.304 | 0.791 |
| TCTGCTAGGTCACCGATGGTCAGCTAATCTGCTA | 4.6 | 4.81 | 0.945 | 0.734 | 0.378 | 1.91 | -1.04 | 2.75 | -1.39 | 4.36 |
| TCTCGGAGGACACGAAGGTTAGAGCTTTCCAGAG | 0.921 | 0.171 | -0.626 | -1.17 | -0.693 | 0.0364 | -0.704 | 0.0543 | -1.13 | 1.88 |
| CAAACTAGGTCAACGTCAAAGTCGGTTTGTGCCA | 8.75 | 8.75 | 5.16 | 4.41 | 2.59 | 1.58 | 0.241 | 2.38 | 0.739 | 4.11 |
| CTCGAAAGGTCGTGCTCAGGTCAGTATACCAAAC | 1.1 | 2.14 | 1.37 | 1.38 | 3.94 | 5.57 | 1.25 | 6.37 | 0.951 | 4.41 |
| CAAACTAGGTCAAGACGTCAAAGTCCGCTTCCCG | 7.92 | 8.15 | 1.87 | 1.07 | 1.86 | 1.24 | -0.0732 | 2.5 | 0.685 | 3.97 |
| CATACAGGGCCAGCTAGGCCAGAGTAGGGACGGC | -0.75 | -0.0426 | -0.139 | -0.903 | -0.651 | -0.993 | -0.765 | -0.772 | -0.751 | 0.645 |
| TTACCAAGGTGAGGGTCGTTGATCCCTCTGTAGA | 1.3 | 2.21 | -0.596 | -0.428 | 0.109 | 0.865 | -0.63 | 1.36 | -0.812 | 1.45 |
| CCTATTAGTTGACCATAAGGGCAACTGAAGCTCG | 0.175 | 0.85 | 0.663 | 0.553 | 1.38 | 1 | 0.613 | 0.807 | 1.39 | 1.73 |
| TCTTTTAGATCAGCAGGTTAAGAAAGCTGGCCAA | 1.92 | 0.4 | 0.922 | 0.837 | 0.344 | 0.321 | 0.072 | 0.753 | 0.437 | 0.563 |
| TAGCCTAGGTCATGCGGGCCAGTTTAGTGTCGGC | 2.01 | 2.55 | -0.215 | -0.754 | 0.303 | 1.59 | -0.464 | 2.22 | -0.83 | 3.45 |
| ATCTCTAGGTAAAAGTTCAGCGAATCCCGAGGAT | 2.55 | 4.3 | 1.19 | 1.67 | 2.4 | 2.46 | 1.54 | 2.48 | 0.715 | 2.93 |
| TCTAGCAGGCCAGAGGGTCACTTAAGAGGTACGG | 0.598 | 0.688 | -0.762 | -0.435 | 0.442 | 1.35 | -0.462 | 2.27 | -0.441 | 2.19 |
| ACTTGCAGGCCAAGTTTGGGTCACTCAAACAAAG | 2.37 | 1.92 | 0.338 | 0.0722 | 0.632 | 0.858 | -0.0999 | 1.61 | -0.63 | 2.05 |
